MPTP inh: mitochondrial permeability transition pore inhibitors, primary screen, biochemical, isolated mouse mitochondria, absorbance; Ca2+ swelling absorbance, 30 min; inhibition, % at 10 µM; 360,000 tested, 1.4% active;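 active = inhibition of 50% or more, scaled per plate between neutral and stimulator controls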;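 note: 0% = DMSO wells given calcium and 100% = 1 mM EGTA wells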
TIM10 inh: growth inhibitors of isogenic TIM10 control yeast, primary screen, counter-screen for tim10-1 yeast inhibitor project, luminescence, uHTS. inhibition, % at 10 µM. 330,000 tested, 1.4% active. AID 463195, 2010. S. cerevisiae TIM10 strain growth, BacTiter-Glo luminescence, 24 h;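 active = inhibition of 40% or more at the single tested concentration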;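 note: wild-type TIM10 isogenic control strain grown at permissive 25 °C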
tim23-1 inh: growth inhibitors of tim23-1 mutant yeast, primary screen, luminescence, uHTS; AID 463212, 2010; 330,000 tested, 1.3% active; S. cerevisiae tim23-1 growth, BacTiter-Glo luminescence, 24 h; inhibition, % at 20 µM;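 active = growth inhibition of the mutant yeast at or above 50%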;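 note: temperature-sensitive mutant grown at 25 °C; plate controls were DMSO-treated mutant yeast for no effect and medium wells lacking yeast for full effect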
tim10-1 inh: growth inhibitors of tim10-1 mutant yeast, primary screen, luminescence, uHTS; 330,000 tested, 2.2% active; S. cerevisiae tim10-1 ts strain growth, BacTiter-Glo, 24 h; inhibition, % at 20 µM;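 active = inhibition of at least 40%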;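 note: mutant grown at 25 °C; 0% = DMSO wells with yeast and 100% = wells holding no yeast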
Mdm2 MdmX PPI: inhibitors of human Mdm2-MdmX association, primary screen, cell-based, luminescence, split luciferase, SaOS-2, uHTS; SaOS-2 split-luciferase Mdm2/MdmX complementation; inhibition, % at 8 µM; 330,000 tested, 3% active; AID 485346, 2010;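 active = inhibition of at least 50% at 8 µM in the primary screen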
Target sequence (O15151 whole entry, looked up): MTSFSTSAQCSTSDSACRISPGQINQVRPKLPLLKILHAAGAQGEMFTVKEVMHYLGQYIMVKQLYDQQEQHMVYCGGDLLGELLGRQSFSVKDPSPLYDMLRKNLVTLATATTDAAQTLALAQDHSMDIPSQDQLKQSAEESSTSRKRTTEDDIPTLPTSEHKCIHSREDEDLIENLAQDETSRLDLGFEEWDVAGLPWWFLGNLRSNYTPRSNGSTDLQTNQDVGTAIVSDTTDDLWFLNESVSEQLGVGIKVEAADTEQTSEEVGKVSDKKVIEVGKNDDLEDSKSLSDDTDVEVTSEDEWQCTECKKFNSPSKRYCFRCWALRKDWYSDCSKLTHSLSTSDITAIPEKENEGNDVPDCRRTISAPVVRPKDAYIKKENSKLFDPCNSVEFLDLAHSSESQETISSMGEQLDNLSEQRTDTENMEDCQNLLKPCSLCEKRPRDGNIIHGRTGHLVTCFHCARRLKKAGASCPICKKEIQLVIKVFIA
Target sequence (Q00987 whole entry, looked up): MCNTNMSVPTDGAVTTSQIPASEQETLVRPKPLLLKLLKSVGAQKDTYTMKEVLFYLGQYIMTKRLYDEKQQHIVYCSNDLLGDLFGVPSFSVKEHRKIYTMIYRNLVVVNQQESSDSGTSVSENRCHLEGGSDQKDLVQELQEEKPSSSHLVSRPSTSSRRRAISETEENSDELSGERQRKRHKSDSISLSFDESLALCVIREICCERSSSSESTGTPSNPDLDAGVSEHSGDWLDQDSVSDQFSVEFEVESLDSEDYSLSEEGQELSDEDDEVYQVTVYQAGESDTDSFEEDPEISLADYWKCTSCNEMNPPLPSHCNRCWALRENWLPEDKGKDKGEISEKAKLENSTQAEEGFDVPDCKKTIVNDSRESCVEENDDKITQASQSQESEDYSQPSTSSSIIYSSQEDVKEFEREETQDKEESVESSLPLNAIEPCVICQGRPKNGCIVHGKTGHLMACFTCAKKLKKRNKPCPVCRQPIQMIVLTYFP
Rh123 counter: fluorescence retest of MPTP screen hits in isolated mitochondria, single concentration. AID 624504, 2012. membrane potential, Rhodamine 123 fluorescence. 5,000 tested, 78% active. inhibition, % at 10 µM. shares compounds with MPTP inh; in the data active = inhibition above about 22%;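 note: 0% = DMSO vehicle and 100% = positive control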
Numbers without * were called inactive; . = no result shown. Only some compounds are listed: those with a hit (about 6.3% of all), similar ones and a draw of the others.

SMILES | MPTP inh | TIM10 inh | tim23-1 inh | tim10-1 inh | Mdm2 MdmX PPI | Rh123 counter
CC(=O)c1ccc(N2CCN(C(=O)CNC(=O)c3ccc(Br)o3)CC2)cc1 | 0 | . | . | . | . | .
CCCN(CC(=O)Nc1cccc(Br)c1)CC(=O)Nc1ccc(F)c(F)c1F | 74* | 24 | 25 | 26 | 30 | 75*
COc1cc(-c2noc(C)c2C#CCO)cc(OC)c1OC | 0 | 11 | 21 | 14 | 28 | .
O=C(NCc1ccc(F)cc1)c1cc(C2CCCCN2S(=O)(=O)c2cccs2)on1 (configuration not stated) | 1 | . | . | . | . | .
COC(=O)c1sccc1NC(=O)Nc1ccc(Cl)c(Cl)c1 | 103* | 20 | 4 | 15 | 13 | 107*
O=C(NNC(=O)c1cccc(S(=O)(=O)N2CCc3ccccc32)c1)c1ccccc1 | 100* | . | . | . | . | 83*
O=C(CSc1nnc(Cn2nnc3ccccc32)o1)N(Cc1ccc(F)cc1)c1ccccc1 | 85* | 18 | 24 | 7 | 13 | 94*
Cc1cccc(C)c1NC(=O)CN1C(=O)S/C(=C\c2cccn2-c2cccc(C(=O)O)c2)C1=O | 1 | -2 | -3 | 6 | 18 | .
CCN(CC)C(=O)c1cccc(-c2csc(C(NC(C)=O)c3cccc(OC)c3)n2)c1 (configuration not stated) | -1 | . | . | . | . | .
Cc1noc(C)c1C(=O)N1CCC1(C)C(=O)NS(=O)(=O)c1ccccc1Cl (configuration not stated) | 2 | . | . | . | . | .
FC(F)(F)c1ccccc1NC(=S)Nc1cccc(Cl)c1 | 97* | 32 | 24 | 23 | -3 | 89*
O=C(CSc1nnc2n1CCCN2C(=S)Nc1ccc(Cl)cc1)c1ccccc1 | 84* | -29 | -16 | 19 | -9 | 89*
Cc1ccc(Cl)cc1-c1cc(C(=O)NCc2ccc(C(F)(F)F)cc2)[nH]n1 | 52* | . | . | . | . | 96*
S=C(Nc1ccccc1)Nc1ccc(Cl)cc1Cl | 61* | 26 | 5 | 19 | -40 | 79*
O=C(Cc1ccc(Br)cc1)NCCc1ccc(Cl)cc1Cl | 50* | 12 | 18 | 10 | 17 | 68*
CCOC(=O)c1ccc(N/N=C/c2cc(Br)cc([N+](=O)[O-])c2O)cc1 | 74* | 5 | 17 | 2 | 9 | 21*
O=C(Nc1c(C(=O)Nc2cccc(F)c2)oc2ccccc12)c1ccc2c(c1)OCO2 | 2 | -32 | -3 | 12 | 47 | .
Cc1ccc(C(=O)N2CCC3CC2c2cc(-c4ccc5c(c4)OCO5)ccc23)cc1 (configuration not stated) | 2 | . | . | . | . | .
NS(=O)(=O)c1ccc(NC(=O)CCC(=O)O)cc1 | -3 | . | . | . | . | .
Cc1ccc(NC(=O)c2cc3cccc([N+](=O)[O-])c3[nH]2)cc1 | 64* | 14 | 0 | 12 | -131 | 61*
CC(C)(C)OC(=O)N/N=C/c1cc(N=Nc2ccccc2)ccc1O | 96* | 10 | -12 | 4 | 30 | 69*
O=C(O)c1ccccc1C(=O)OCC1CCC(=NO)CC1 (configuration not stated) | 0 | . | . | . | . | .
CCOc1ccc(S(=O)(=O)Nc2cccc(N(C)S(C)(=O)=O)c2)cc1 | 95* | -1 | -8 | -10 | 14 | 42*
Cc1cc(C)c(C)c(S(=O)(=O)N2CCN(c3ncnc4ccccc34)CC2)c1C | 76* | 17 | 47 | 12 | 29 | 104*
O=C(Nc1ccc(F)c(Cl)c1)Nc1ccc(Cl)cn1 | 87* | -3 | -1 | 13 | 48 | 96*
SMILES | MPTP inh | TIM10 inh | tim23-1 inh | tim10-1 inh | Mdm2 MdmX PPI | Rh123 counter
CCc1nc2ccc(C(=O)Nc3cccc(OC)c3)cn2c1N(CC)Cc1cccc(Br)c1 | -2 | . | . | . | . | .
CSc1cccc(NC(=O)/C=C/c2cccc(Cl)c2)c1 | 73* | 29 | 48 | 16 | -146 | 82*
COc1ccccc1Oc1ccc2c(c1)C(=O)N(c1cccc(O)c1)C2=O | 6 | 6 | 6 | 16 | 17 | .
Cc1cc(C)cc(NC(=S)Nc2cccc3ccccc23)c1 | 0 | 15 | 20 | 25 | 19 | .
CCCC(=O)Nc1ccc(NC(=S)NC(=O)c2cccs2)cc1 | 2 | 10 | -27 | -22 | 0 | .
C=CCn1c(SCN2C(=O)c3ccccc3C2=O)nc2ccc(Cl)cc2c1=O | 90* | -19 | -16 | -3 | 23 | 90*
O=C(NCc1ccncc1)c1ccc(-c2ccc(F)c(F)c2)c2ccoc12 | 91* | . | . | . | . | 87*

High-throughput results from PubChem.
